Experimental data reported in PubChem BioAssay (NCI).
This is part of a sample that, as a whole, favours compounds with a hit. Of some 83,000 tested, about 20% had one in any assay.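 Plates (96-well) were seeded with cells, treated with compound at one concentration, and incubated for 48 hours before percent growth was determined.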 Unmarked numbers belong to inactive results. The source made the active and inactive calls. How the source made its calls: active means growth percent below 10; inactive means the rest.

How the values were obtained:
Test in all cases: NCI-60 one-dose screen, 48 h (100 = growth as untreated, 0 = no growth, -100 = all killed)
Conditions in all cases: 10 µM unless noted
SK-MEL-2 melanoma = test system: SK-MEL-2 melanoma
EKVX NSCLC = test system: EKVX NSCLC
SN12C renal = test system: SN12C renal
UO-31 renal = test system: UO-31 renal
TK-10 renal = test system: TK-10 renal
ACHN renal = test system: ACHN renal
CAKI-1 renal = test system: CAKI-1 renal
A498 renal = test system: A498 renal
CCRF-CEM leukemia = test system: CCRF-CEM leukemia
MOLT-4 leukemia = test system: MOLT-4 leukemia
RPMI-8226 leukemia = test system: RPMI-8226 leukemia
OVCAR-8 ovarian = test system: OVCAR-8 ovarian
OVCAR-5 ovarian = test system: OVCAR-5 ovarian
OVCAR-4 ovarian = test system: OVCAR-4 ovarian
SK-OV-3 ovarian = test system: SK-OV-3 ovarian
OVCAR-3 ovarian = test system: OVCAR-3 ovarian
HS 578T breast = test system: HS 578T breast
NCI/ADR-RES ovarian = test system: NCI/ADR-RES ovarian
IGROV1 ovarian = test system: IGROV1 ovarian
SR leukemia = test system: SR leukemia

Row | SMILES | growth (SK-MEL-2 melanoma) | growth (EKVX NSCLC) | growth (SN12C renal) | growth (UO-31 renal) | growth (TK-10 renal) | growth (ACHN renal) | growth (CAKI-1 renal) | growth (A498 renal) | growth (CCRF-CEM leukemia) | growth (MOLT-4 leukemia) | growth (RPMI-8226 leukemia) | growth (OVCAR-8 ovarian) | growth (OVCAR-5 ovarian) | growth (OVCAR-4 ovarian) | growth (SK-OV-3 ovarian) | growth (OVCAR-3 ovarian) | growth (HS 578T breast) | growth (NCI/ADR-RES ovarian) | growth (IGROV1 ovarian) | growth (SR leukemia)
1 | Cn1cc(-c2ccc3cc(-c4ccc(CC(=O)Nc5cc(C(C)(C)C)nn5C)cc4)cnc3c2)cn1 | -38.4% (active) | 23.5% | 5.18% (active) | 1.27% (active) | 15.8% | 3.05% (active) | 0.564% (active) | -18.5% (active) | 23% | 13.2% | 3.3% (active) | 3.03% (active) | 43.8% | 3.73% (active) | -5.28% (active) | 14.2% | -1.77% (active) | -2.56% (active) | – | –
2 | C[N+]1=C(/C=C/c2ccc(O)c3ncccc23)C(C)(C)c2ccccc21 | 44.9% | 58.7% | 42.7% | 30.6% | 97.1% | 31% | 25.7% | 101% | 75.8% | 56.1% | 53.6% | 53.7% | 52.5% | 27.7% | 23% | 83% | – | 14.6% | 46% | –
3 | BrCCCc1n(Cc2ccc3ccccc3c2)c2ccccc2[n+]1Cc1ccc2ccccc2c1 | -50.8% (active) | -10.7% (active) | -92.8% (active) | 52.8% | -85.7% (active) | 5.29% (active) | -90.7% (active) | -32.5% (active) | -41.6% (active) | -35.9% (active) | -58.8% (active) | -69.2% (active) | -4.99% (active) | -24.7% (active) | -38.2% (active) | -71.5% (active) | -48.2% (active) | 58.3% | -71.9% (active) | –
4 | COc1ccc(/C=C(\C#N)n2nnc3c(F)cccc32)cc1 | 24.1% | 32.3% | 24.2% | 39.4% | 45.3% | 28.3% | 24.8% | -29.1% (active) | 18.9% | 14.4% | 17.9% | 16.3% | 15.7% | 37.8% | 39% | -34% (active) | -4.6% (active) | – | – | –
5 | COc1cc(C)c(Cc2cnc(N)nc2N)cc1OC | 87% | 100% | 105% | 88.4% | 116% | 96.6% | 97.8% | 107% | 108% | 62.6% | 82.1% | 105% | 99.6% | 99.5% | 105% | 114% | 103% | 104% | 95.1% | –
6 | CC(=O)CC(c1cccs1)c1c(-c2ccccc2)[nH]c2ccccc12 (configuration not stated) | 94.6% | 72.6% | 93% | 71.5% | 134% | 89.9% | 39.4% | 84% | 92.6% | 86.9% | 78% | 92.5% | 99.8% | 82.6% | 90.1% | 86.4% | – | 69% | 83.3% | –
7 | COc1ccc(OC)c(/C=C/c2nnc(Nc3ccccc3)o2)c1 | 95% | 89.9% | 90.1% | 94.5% | 92.5% | 97.2% | 78.3% | 73.7% | 87.2% | 68.3% | 103% | 105% | 93.2% | 102% | 109% | 103% | 98.5% | 94.1% | 109% | –
8 | COc1ccc(NC(=O)n2nc(/C=C\c3ccc(O)c(OC)c3)cc2/C=C\c2ccc(O)c(OC)c2)cc1 | 21.4% | 52.4% | 31.4% | 22.7% | 63.8% | 26% | 38.1% | 82.5% | 11.8% | 12.2% | 21.3% | 32.8% | 62.3% | 51.5% | 60.7% | 13.6% | 28.7% | 23.9% | – | –
9 | COc1ccc(OC)c(/C=C/C(=O)N/N=C/c2ccccc2)c1 | -1.33% (active) | 64% | 52.1% | 56.6% | 56.7% | 62.8% | 47.5% | 38.7% | 55.2% | 36.5% | 54.4% | 54.8% | 85% | 78.2% | 60% | 6.02% (active) | 66.5% | 8.51% (active) | 38.5% | –
10 | C#Cc1cccc(NC(=O)c2ccc(NC(=O)C=C)cc2)c1 | 79.3% [8.25 µM] | 102% [8.25 µM] | 67.5% [8.25 µM] | -67.2% [8.25 µM] (active) | 69.9% [8.25 µM] | 63.8% [8.25 µM] | 63.2% [8.25 µM] | 40.8% [8.25 µM] | 71.5% [8.25 µM] | 76.8% [8.25 µM] | 60.2% [8.25 µM] | 75.9% [8.25 µM] | 86.7% [8.25 µM] | 88.9% [8.25 µM] | 97% [8.25 µM] | 70.5% [8.25 µM] | 94.2% [8.25 µM] | 73.9% [8.25 µM] | – | –
11 | COc1ccc(/C=N/Nc2cc(=O)[nH]c3ccc(C)cc23)cc1 | 81.7% | 82% | 88.3% | 75.7% | 116% | 92.2% | 93.1% | 87.8% | 88% | 79% | 81.6% | 95.6% | 98% | 109% | 87.6% | 104% | – | 94.9% | 98.4% | –
12 | O=C1c2ccccc2NC(n2sc3ccccc3c2=O)N1c1ccccc1 (configuration not stated) | – | – | – | – | – | – | – | – | – | – | – | – | – | – | – | – | – | – | – | 87.4%
13 | Cc1ccc2c(-c3cc(-c4ccccc4)nc(N)c3C#N)cc(=O)oc2c1 | – | – | – | – | – | – | – | – | – | – | – | – | – | – | – | – | – | – | – | 100%
14 | O=C1CCC/C=C\C[C@H]2C=CC(=O)/C2=C/C[C@H](CCc2cccc(C(F)(F)F)c2)O1 | -57.2% (active) | -47.6% (active) | -37.9% (active) | -95.5% (active) | -68.9% (active) | -85.1% (active) | – | -79.7% (active) | 4.33% (active) | -18.6% (active) | – | 5.51% (active) | -16.9% (active) | 12.8% | -34.9% (active) | -65.8% (active) | 14.3% | 1.09% (active) | – | -4.73% (active)
15 | COc1cccc(OC)c1C(=O)N[C@@H]1C(=O)N2[C@@H]1SC(C)(C)[C@@H]2C(=O)O | 101% | 104% | 97.7% | 84.9% | 106% | 98.4% | – | 121% | 99.8% | 94.6% | 102% | 107% | 110% | 104% | 99.5% | 119% | 114% | 101% | 99.6% | –
16 | COc1ccc(C(=O)n2nc(-c3ccccc3)nc2N)cc1OC | 103% | 88.2% | 90.5% | 70.5% | 112% | 82.4% | – | 83.7% | 86.8% | 87.8% | 92.1% | – | 96.7% | 90.9% | 80.8% | 94.5% | 92.1% | 96.5% | – | 80.6%
17 | O=C(Cc1ccc(F)c(Cl)c1)Nc1cc(C2(C(F)(F)F)CC2)nn1CC1CCCCC1 | -48.8% (active) | 3.93% (active) | 6.18% (active) | -3.33% (active) | 3.08% (active) | -7.99% (active) | – | -33.2% (active) | 20.1% | 11.7% | 4.24% (active) | 8.52% (active) | 0.818% (active) | 13.5% | -19.9% (active) | 6.25% (active) | -0.843% (active) | 4.86% (active) | 24.5% | –
18 | COc1ccc(C(=O)/C=C/c2sc(Cl)nc2Cl)cc1 | 39.8% | 65.2% | 18% | 51.9% | 104% | -44.5% (active) | – | 93.2% | 12.3% | 11.6% | -25.4% (active) | 22.9% | 47.1% | 42.2% | 39% | -3.81% (active) | – | 1.37% (active) | – | –
19 | N#Cc1cccc(NC(=O)c2cc(-c3ccc(F)cc3F)ccc2O)c1 | -6.68% (active) | 89.4% | 4.26% (active) | -11.4% (active) | 21.9% | 7.33% (active) | – | -33.2% (active) | 27.4% | 11.8% | – | 16.8% | 36.8% | 22.1% | 6.59% (active) | 1.29% (active) | 16% | 4.93% (active) | 29% | 12.8%
